Tests used:
Experiment in all cases: DAPPL (digital affinity profiling via proximity ligation, sequencing); 10 mM Tris-HCl pH 7.5, 50 mM NaCl, 1 mM DTT, 4% glycerol, room temperature, 30 min; GST-TFs on glutathione beads, 16-mer random dsDNA library, 0.1% formaldehyde crosslink after washing; high values mean tight binding
Conditions in all cases: protein: recombinant; tags: N-terminal GST; dsDNA, one strand shown
[1] = biological target: T1, ERF (Homo sapiens, UniProt P50548 1-548)
T1 sequence: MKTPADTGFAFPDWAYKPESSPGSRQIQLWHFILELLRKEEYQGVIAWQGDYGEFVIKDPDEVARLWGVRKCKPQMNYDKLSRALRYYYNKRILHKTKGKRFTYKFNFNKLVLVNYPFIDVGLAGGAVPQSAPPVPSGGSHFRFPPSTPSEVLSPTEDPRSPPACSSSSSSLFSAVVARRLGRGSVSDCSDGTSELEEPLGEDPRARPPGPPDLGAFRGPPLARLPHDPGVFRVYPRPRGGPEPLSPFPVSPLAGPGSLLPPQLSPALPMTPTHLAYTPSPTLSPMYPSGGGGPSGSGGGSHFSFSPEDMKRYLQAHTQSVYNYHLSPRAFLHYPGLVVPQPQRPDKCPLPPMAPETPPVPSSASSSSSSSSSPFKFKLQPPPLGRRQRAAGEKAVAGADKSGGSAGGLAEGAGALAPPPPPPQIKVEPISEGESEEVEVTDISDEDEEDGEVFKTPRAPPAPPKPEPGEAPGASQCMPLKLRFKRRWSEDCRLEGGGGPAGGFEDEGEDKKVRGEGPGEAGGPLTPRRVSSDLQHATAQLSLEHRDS
Method in brief: (§1)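 Binding signal is each hexamer's read frequency for a factor divided by its frequency in the tag-only sample. The factors were GST-fused human transcription factors from yeast, captured on glutathione beads, DNA-barcoded and pooled with that sample. Pools were incubated with 200 nmole of a random double-stranded 16-mer DNA library in Tris/NaCl/DTT/glycerol buffer at room temperature for 30 min, then washed, crosslinked with 0.1% formaldehyde, proximity-ligated with BsaI/T4 ligase (1 h, 37 °C), PCR-amplified and sequenced on an Illumina NextSeq500.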

[2] = biological target: T2, ETV3L (Homo sapiens, UniProt Q6ZN32 1-361)
T2 sequence: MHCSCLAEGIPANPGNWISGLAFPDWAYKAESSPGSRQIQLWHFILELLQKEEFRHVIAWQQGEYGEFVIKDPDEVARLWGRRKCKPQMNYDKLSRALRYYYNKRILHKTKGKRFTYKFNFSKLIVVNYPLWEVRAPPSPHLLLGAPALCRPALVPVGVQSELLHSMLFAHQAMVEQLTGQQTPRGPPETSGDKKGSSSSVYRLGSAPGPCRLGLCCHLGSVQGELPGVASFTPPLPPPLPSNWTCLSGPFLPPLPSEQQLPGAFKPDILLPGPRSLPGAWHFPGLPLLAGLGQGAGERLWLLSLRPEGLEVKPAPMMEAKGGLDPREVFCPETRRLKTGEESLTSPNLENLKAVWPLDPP
Method in brief: as §1

[3] = biological target: T3, ETS2 (Homo sapiens, UniProt P15036 1-469)
T3 sequence: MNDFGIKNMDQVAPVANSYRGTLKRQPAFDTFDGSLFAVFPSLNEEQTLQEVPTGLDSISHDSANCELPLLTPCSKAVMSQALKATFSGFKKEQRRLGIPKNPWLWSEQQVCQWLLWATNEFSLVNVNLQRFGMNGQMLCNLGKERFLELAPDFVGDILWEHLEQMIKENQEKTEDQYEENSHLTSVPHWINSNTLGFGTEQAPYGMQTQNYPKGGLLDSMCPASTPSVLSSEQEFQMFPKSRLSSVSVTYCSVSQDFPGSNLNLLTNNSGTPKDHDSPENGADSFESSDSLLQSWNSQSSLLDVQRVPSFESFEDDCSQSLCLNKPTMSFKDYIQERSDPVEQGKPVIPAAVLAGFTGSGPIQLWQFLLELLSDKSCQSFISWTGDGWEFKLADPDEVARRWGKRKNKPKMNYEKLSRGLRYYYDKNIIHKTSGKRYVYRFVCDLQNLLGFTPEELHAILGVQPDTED
Method in brief: as §1

[4] = biological target: T4, SPDEF (Homo sapiens, UniProt O95238 1-335)
T4 sequence: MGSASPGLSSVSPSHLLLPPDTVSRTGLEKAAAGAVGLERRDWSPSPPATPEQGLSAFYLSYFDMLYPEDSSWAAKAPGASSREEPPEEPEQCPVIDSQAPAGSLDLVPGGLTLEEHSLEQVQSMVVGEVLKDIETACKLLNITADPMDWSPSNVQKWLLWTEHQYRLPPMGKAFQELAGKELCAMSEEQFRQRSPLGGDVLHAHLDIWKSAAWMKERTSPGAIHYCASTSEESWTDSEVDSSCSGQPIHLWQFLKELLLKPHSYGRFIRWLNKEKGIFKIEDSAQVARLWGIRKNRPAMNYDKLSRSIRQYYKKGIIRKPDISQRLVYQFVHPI
Method in brief: as §1

[5] = biological target: T5, ETV7 (Homo sapiens, UniProt Q9Y603 1-341)
T5 sequence: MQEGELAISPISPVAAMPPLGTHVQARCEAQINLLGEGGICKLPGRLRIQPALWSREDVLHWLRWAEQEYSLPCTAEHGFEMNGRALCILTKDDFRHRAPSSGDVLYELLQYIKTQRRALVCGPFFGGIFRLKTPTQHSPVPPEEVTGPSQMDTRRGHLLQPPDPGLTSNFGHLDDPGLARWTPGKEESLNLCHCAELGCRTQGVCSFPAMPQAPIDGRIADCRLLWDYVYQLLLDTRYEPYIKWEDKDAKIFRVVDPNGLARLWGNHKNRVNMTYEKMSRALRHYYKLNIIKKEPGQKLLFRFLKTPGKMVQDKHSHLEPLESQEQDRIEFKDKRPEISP
Method in brief: as §1

[6] = biological target: T6, ELF5 (Homo sapiens, UniProt Q9UKW6-2 1-255)
T6 sequence: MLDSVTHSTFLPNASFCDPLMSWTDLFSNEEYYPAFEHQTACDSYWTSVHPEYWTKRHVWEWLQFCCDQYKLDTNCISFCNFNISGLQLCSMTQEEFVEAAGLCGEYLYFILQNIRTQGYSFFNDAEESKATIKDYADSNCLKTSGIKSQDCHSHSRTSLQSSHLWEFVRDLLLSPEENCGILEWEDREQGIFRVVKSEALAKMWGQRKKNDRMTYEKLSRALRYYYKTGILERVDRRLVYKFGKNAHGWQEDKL
Method in brief: as §1

[7] = biological target: T7, ETV3 (Homo sapiens, UniProt P41162-2 1-143)
T7 sequence: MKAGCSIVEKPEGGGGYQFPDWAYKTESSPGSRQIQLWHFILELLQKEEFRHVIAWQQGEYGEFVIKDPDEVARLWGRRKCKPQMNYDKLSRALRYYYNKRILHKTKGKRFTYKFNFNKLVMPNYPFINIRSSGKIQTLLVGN
Method in brief: as §1

[8] = biological target: ETV6 (Homo sapiens, UniProt P41212 1-452)
ETV6, sequence (P41212 whole entry): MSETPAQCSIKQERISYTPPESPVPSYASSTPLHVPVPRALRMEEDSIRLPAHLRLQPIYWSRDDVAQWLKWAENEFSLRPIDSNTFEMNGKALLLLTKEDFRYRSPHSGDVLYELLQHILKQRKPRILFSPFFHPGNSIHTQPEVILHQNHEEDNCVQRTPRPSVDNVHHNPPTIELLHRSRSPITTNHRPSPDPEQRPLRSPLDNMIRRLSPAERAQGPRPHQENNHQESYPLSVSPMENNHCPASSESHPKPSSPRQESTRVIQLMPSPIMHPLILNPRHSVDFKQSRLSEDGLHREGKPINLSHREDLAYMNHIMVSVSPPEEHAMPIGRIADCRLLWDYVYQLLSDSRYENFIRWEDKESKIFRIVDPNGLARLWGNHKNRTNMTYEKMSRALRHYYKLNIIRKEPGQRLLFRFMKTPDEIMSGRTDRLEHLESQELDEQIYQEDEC
Method in brief: as §1

| Sequence | binding signal [1] | binding signal [2] | binding signal [3] | binding signal [4] | binding signal [5] | binding signal [6] | binding signal [7] | binding signal [8] |
| --- | --- | --- | --- | --- | --- | --- | --- | --- |
| CTACAT | 1.66 fold enrichment (6-mer frequency, TF over GST control) | 1.41 fold enrichment (6-mer frequency, TF over GST control) | 1.43 fold enrichment (6-mer frequency, TF over GST control) | 1.5 fold enrichment (6-mer frequency, TF over GST control) | 1.32 fold enrichment (6-mer frequency, TF over GST control) | 1.53 fold enrichment (6-mer frequency, TF over GST control) | 1.44 fold enrichment (6-mer frequency, TF over GST control) | 1.43 fold enrichment (6-mer frequency, TF over GST control) |
| ATCTCG | 1.36 fold enrichment (6-mer frequency, TF over GST control) | 1.38 fold enrichment (6-mer frequency, TF over GST control) | 1.42 fold enrichment (6-mer frequency, TF over GST control) | 1.28 fold enrichment (6-mer frequency, TF over GST control) | 1.38 fold enrichment (6-mer frequency, TF over GST control) | 1.28 fold enrichment (6-mer frequency, TF over GST control) | 1.29 fold enrichment (6-mer frequency, TF over GST control) | 1.3 fold enrichment (6-mer frequency, TF over GST control) |
| ATTCGC | 1.24 fold enrichment (6-mer frequency, TF over GST control) | 1.23 fold enrichment (6-mer frequency, TF over GST control) | 1.15 fold enrichment (6-mer frequency, TF over GST control) | 1.26 fold enrichment (6-mer frequency, TF over GST control) | 1.12 fold enrichment (6-mer frequency, TF over GST control) | 1.18 fold enrichment (6-mer frequency, TF over GST control) | 1.23 fold enrichment (6-mer frequency, TF over GST control) | 1.25 fold enrichment (6-mer frequency, TF over GST control) |
| TTACGG | 1.36 fold enrichment (6-mer frequency, TF over GST control) | 1.22 fold enrichment (6-mer frequency, TF over GST control) | 1.43 fold enrichment (6-mer frequency, TF over GST control) | 1.32 fold enrichment (6-mer frequency, TF over GST control) | 1.16 fold enrichment (6-mer frequency, TF over GST control) | 1.32 fold enrichment (6-mer frequency, TF over GST control) | 1.17 fold enrichment (6-mer frequency, TF over GST control) | 1.26 fold enrichment (6-mer frequency, TF over GST control) |

From article PMC7862700, “An all-to-all approach to the identification of sequence-specific readers for epigenetic DNA modifications on cytosine”
